The source made the active and inactive calls. The calls were made as follows: active = hit-call score of the fitted dose curve at least 0.9, where 1 is the maximum; inactive = score below 0.9.
Columns and labels:
[1] = ATG_CRE_CIS: Attagene CIS-FACTORIAL HepG2 Assay for human cAMP Responsive Element (CRE) binding protein 3 (AID 2282926); conditions: HepG2 CRE cis-reporter, Attagene multiplexed mRNA; actives raise or lower the signal
Outline: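 Endogenous CRE-binding activity in HepG2 is reported through a cis-regulated transfected reporter. Following a day of exposure, mRNA levels are determined by reverse transcription PCR and fluorescent fragment analysis; fits run in both directions versus DMSO.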

[2] = biological target: CCAAT/enhancer-binding protein beta (Homo sapiens) (UniProt P17676); experiment: ATG_C_EBP_CIS: Attagene CIS-FACTORIAL HepG2 Assay for human CCAAT/Enhancer Binding Protein (C/EBP) beta (AID 2282927); conditions: HepG2 Attagene cis-factorial transcription factor reporter; actives raise or lower the signal
Sequence of CCAAT/enhancer-binding protein beta (Homo sapiens) (P17676 whole entry, looked up): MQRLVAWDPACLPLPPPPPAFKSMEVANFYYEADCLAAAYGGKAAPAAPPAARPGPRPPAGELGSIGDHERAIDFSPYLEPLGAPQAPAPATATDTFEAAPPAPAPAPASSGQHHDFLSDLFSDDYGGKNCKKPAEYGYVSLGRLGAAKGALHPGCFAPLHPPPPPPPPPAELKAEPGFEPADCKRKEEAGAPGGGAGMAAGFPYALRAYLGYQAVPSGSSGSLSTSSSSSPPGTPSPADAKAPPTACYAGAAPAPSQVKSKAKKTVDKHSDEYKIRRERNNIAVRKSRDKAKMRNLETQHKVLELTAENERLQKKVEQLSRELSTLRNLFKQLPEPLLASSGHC
Outline: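 HepG2 transiently transfected with multiplexed reporter units under cis-regulatory promoters reporting endogenous C/EBPb activity. After 24 h exposure, reporter mRNA assayed by RT-PCR, fluorescent labelling, HpaI digestion and capillary electrophoresis; bidirectional fitting versus DMSO.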

[3] = ATG_CMV_CIS: Attagene CIS-FACTORIAL HepG2 Assay for human CMV (Internal Marker) (AID 2282928); conditions: HepG2 CMV promoter reporter, transcription factor profiling; actives raise or lower the signal;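 also: endpoint acts as a background internal control marker rather than a target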
Outline: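 CMV internal-marker background readout in transiently transfected HepG2 cells bearing cis-regulated reporter units. Reporter mRNA is measured 24 h after dosing by RT-PCR and capillary electrophoresis, with bidirectional fitting against DMSO.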

[4] = ATG_DR4_LXR_CIS: Attagene CIS-FACTORIAL HepG2 Assay for human Liver X Receptor (LXR), DR4 submotif (AID 2282929); conditions: HepG2 Attagene DR4 cis-reporter, mRNA transcription; actives raise or lower the signal
Outline: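 Total RNA from 24 h-treated, MRTU-transfected HepG2 cells underwent reverse transcription, PCR, fluorescent primer extension and restriction digestion before capillary electrophoresis. Both increases and decreases in reporter signal were fitted against DMSO.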

[5] = biological target: Aryl hydrocarbon receptor (Homo sapiens) (UniProt P35869); experiment: ATG_Ahr_CIS: Attagene CIS-FACTORIAL HepG2 Assay for human Aryl Hydrocarbon Receptor (Ahr) (AID 2282930); conditions: HepG2 AhR cis-factorial reporter transcription; actives raise or lower the signal
Sequence of Aryl hydrocarbon receptor (Homo sapiens) (P35869 whole entry, looked up): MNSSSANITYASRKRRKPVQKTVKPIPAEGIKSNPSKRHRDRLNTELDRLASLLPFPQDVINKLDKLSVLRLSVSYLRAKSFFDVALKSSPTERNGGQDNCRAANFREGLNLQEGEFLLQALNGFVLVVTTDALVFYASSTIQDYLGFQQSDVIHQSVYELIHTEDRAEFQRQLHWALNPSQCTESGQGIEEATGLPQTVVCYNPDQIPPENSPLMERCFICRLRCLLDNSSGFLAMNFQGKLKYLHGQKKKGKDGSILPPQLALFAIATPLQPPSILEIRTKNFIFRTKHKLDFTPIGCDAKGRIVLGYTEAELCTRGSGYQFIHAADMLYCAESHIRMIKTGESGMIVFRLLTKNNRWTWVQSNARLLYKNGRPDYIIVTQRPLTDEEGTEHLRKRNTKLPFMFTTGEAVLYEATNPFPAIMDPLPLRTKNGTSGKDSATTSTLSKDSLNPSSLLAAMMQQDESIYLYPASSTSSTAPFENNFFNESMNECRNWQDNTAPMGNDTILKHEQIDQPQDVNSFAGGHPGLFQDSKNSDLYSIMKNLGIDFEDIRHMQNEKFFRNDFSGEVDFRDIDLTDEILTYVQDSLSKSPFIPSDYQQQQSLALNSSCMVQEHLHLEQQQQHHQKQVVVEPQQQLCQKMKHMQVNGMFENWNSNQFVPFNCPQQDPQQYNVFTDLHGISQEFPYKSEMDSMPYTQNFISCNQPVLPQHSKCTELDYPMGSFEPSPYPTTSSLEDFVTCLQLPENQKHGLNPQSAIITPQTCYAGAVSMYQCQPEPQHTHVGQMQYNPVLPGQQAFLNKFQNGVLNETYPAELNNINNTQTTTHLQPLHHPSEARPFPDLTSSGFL
Outline: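 HepG2 cells transiently transfected with cis-element-driven multiplexed reporter units; endogenous AhR activity read as reporter mRNA 24 h after dosing, via RT-PCR, 6-FAM labelling, HpaI digestion and capillary electrophoresis. Bidirectional fit relative to DMSO.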

[6] = ATG_AP_1_CIS: Attagene CIS-FACTORIAL HepG2 Assay for human Activator Protein 1 (AP-1) (AID 2282931); conditions: HepG2 Attagene cis-factorial AP-1 reporter mRNA; actives raise or lower the signal
Outline: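 HepG2, transient cis-reporter transfection; 24 h; readout RT-PCR/CE fluorescence; DMSO baseline, gain and loss fitted.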

[7] = ATG_AP_2_CIS: Attagene CIS-FACTORIAL HepG2 Assay for human Activator Protein 2 (AP-2) (AID 2282932); conditions: HepG2 AP-2 cis-reporter, Attagene transcription factor profiling; actives raise or lower the signal
Outline: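 HepG2 cells transiently transfected with cis-element reporter units and exposed for 24 h. Reporter mRNA measured by RT-PCR, FAM labelling, HpaI digestion and capillary electrophoresis. Changes in either direction fitted relative to DMSO.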

[8] = ATG_BRE_CIS: Attagene CIS-FACTORIAL HepG2 Assay for human Bone Morphogenetic Protein (BMP) Response Element (BRE) (AID 2282933); conditions: HepG2 BMP response element reporter, Attagene transcription factor profiling; actives raise or lower the signal
Outline: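 Endogenous transcription factor activity read in transiently transfected HepG2 cells after 24 h chemical exposure. Bidirectional curve fitting against DMSO; readout is reporter transcript level by RT-PCR with capillary electrophoresis of labelled products.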

[9] = biological target: Retinoic acid receptor alpha (Homo sapiens) (UniProt P10276); experiment: ATG_DR5_RAR_CIS: Attagene CIS-FACTORIAL HepG2 Assay for human Retinoic Acid Receptor Alpha (RARE), DR5 submotif (AID 2282934); conditions: HepG2 Attagene cis-factorial RARE DR5 reporter, mRNA; actives raise or lower the signal
Sequence of Retinoic acid receptor alpha (Homo sapiens) (P10276 whole entry, looked up): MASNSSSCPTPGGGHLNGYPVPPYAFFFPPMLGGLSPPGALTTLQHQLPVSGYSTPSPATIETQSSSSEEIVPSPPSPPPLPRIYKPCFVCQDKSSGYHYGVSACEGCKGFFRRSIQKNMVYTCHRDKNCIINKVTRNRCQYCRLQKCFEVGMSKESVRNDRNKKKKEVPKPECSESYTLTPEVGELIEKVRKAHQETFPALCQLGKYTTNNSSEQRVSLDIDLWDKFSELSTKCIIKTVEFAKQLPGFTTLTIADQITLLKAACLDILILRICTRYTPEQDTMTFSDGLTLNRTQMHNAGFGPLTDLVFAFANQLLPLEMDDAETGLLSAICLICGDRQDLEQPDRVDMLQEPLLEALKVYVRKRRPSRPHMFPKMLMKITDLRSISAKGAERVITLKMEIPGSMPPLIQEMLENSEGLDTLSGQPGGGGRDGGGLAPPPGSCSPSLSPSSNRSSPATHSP
Outline: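 HepG2 cells transiently transfected with multiplexed reporter units; DR5 cis-element drives reporter through endogenous transcription factors. After 24 h dosing, reporter mRNA quantified by RT-PCR, fluorescent labeling, HpaI digestion and capillary electrophoresis; bidirectional fitting versus DMSO.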

[10] = biological target: Transcription factor E2F1 (Homo sapiens) (UniProt Q01094); experiment: ATG_E2F_CIS: Attagene CIS-FACTORIAL HepG2 Assay for human E2F Transcription Factor 1 (AID 2282935); conditions: HepG2 Attagene cis-reporter, E2F reporter RNA transcripts; actives raise or lower the signal
Sequence of Transcription factor E2F1 (Homo sapiens) (Q01094 whole entry, looked up): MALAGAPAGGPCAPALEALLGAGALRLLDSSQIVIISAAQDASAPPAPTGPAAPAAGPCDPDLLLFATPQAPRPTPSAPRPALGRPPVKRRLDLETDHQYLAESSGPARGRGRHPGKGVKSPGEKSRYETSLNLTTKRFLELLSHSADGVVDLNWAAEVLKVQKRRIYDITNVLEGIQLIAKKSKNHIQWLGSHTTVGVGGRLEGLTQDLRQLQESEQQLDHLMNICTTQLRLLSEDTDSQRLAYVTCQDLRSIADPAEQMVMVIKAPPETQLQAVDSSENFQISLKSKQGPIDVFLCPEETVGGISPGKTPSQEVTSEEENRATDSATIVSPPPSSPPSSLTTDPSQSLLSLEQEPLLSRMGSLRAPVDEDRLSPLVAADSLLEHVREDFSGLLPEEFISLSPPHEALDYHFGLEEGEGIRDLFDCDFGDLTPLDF
Outline: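 Endogenous E2F1 activity read through cis-promoter reporter units transfected into HepG2. After 24 h compound treatment, reporter mRNA measured by RT-PCR, HpaI digestion and capillary electrophoresis. Bidirectional fit versus DMSO.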

[11] = ATG_E_Box_CIS: Attagene CIS-FACTORIAL HepG2 Assay for human Enhancer Box (E-box) (AID 2282936); conditions: HepG2 E-box cis-reporter transcription, actives raise or lower the signal
Outline: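 HepG2 cells transiently transfected with multiplexed cis-element reporter units, dosed 24 h; reporter mRNA quantified by RT-PCR, 6-FAM labelling, HpaI digestion and capillary electrophoresis. E-box (USF1) signal fitted bidirectionally vs DMSO.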

[12] = ATG_M_61_CIS: Attagene CIS-FACTORIAL HepG2 Assay for M61 Transcription Factor (Internal Marker) (AID 2282937); conditions: HepG2 Attagene CIS-FACTORIAL M61 internal marker reporter; actives raise or lower the signal
Outline: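 Transfect HepG2 with MRTUs; dose 24 h; isolate RNA; reverse-transcribe with DNase I treatment; PCR-amplify, FAM-label and cut with HpaI for 2 h at 37 C; resolve by CE. Bidirectional fitting against DMSO.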

[13] = ATG_EGR_CIS: Attagene CIS-FACTORIAL HepG2 Assay for human Early Growth Response 1 (EGR1) (AID 2282938); conditions: HepG2 Attagene CIS-FACTORIAL EGR reporter mRNA; actives raise or lower the signal
Outline: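 After a 24 h treatment of transiently transfected HepG2 cells, total RNA was reverse-transcribed and reporter sequences PCR-amplified, labelled and run on capillary electrophoresis. Reporters sit under cis-regulatory promoters sensing endogenous factors.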

[14] = ATG_M_19_CIS: Attagene CIS-FACTORIAL HepG2 Assay for M19 Transcription Factor (Internal Marker) (AID 2282939); conditions: HepG2 Attagene CIS-FACTORIAL M19 internal marker reporter; actives raise or lower the signal
Outline: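 Internal marker readout, fitted in both directions against DMSO, from HepG2 cells carrying transfected cis-element reporter constructs; RT-PCR and capillary electrophoresis of reporter mRNA after 24 h exposure.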

[15] = ATG_ERE_CIS: Attagene CIS-FACTORIAL HepG2 Assay for Estrogen Response Element (ERE) (AID 2282940); conditions: HepG2 ERE cis-reporter, Attagene RNA transcript; actives raise or lower the signal
Outline: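 After 24 h compound treatment, RNA from transfected HepG2 cells was reverse-transcribed, reporter cDNA PCR-amplified, FAM-labelled, HpaI-cut and resolved by capillary electrophoresis. ERE-driven cis reporter transcripts reflect endogenous factors; gain or loss scored against DMSO.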

[16] = ATG_Ets_CIS: Attagene CIS-FACTORIAL HepG2 Assay for human Erythroblast Transformation Specific (ETS) (AID 2282941); conditions: HepG2 ETS cis-reporter transcription, actives raise or lower the signal
Outline: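 HepG2 cells transfected with multiple cis-regulated reporter units measuring endogenous ETS-driven transcription, 24 h after dosing. Reporter mRNA quantified by RT-PCR with capillary electrophoresis; bidirectional fit relative to DMSO.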

[17] = biological target: Hepatocyte nuclear factor 3-beta (Homo sapiens) (UniProt Q9Y261); experiment: ATG_FoxA2_CIS: Attagene CIS-FACTORIAL HepG2 Assay for human Forkhead box A2 (FOXA2) (AID 2282942); conditions: HepG2 cis-reporter transcription factor activity, 24 h; actives raise or lower the signal
Sequence of Hepatocyte nuclear factor 3-beta (Homo sapiens) (Q9Y261 whole entry, looked up): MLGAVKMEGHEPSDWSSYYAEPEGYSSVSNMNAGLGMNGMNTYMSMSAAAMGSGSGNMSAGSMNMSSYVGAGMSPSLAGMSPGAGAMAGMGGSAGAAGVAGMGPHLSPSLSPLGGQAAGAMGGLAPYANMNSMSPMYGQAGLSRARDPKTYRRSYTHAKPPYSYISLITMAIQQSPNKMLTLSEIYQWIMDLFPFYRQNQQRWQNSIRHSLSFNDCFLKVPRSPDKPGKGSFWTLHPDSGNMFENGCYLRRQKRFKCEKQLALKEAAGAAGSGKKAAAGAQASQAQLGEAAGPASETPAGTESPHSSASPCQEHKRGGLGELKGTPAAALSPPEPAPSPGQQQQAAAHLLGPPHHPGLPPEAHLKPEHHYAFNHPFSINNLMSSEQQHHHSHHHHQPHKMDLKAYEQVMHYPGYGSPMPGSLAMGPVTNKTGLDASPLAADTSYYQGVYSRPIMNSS
Outline: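 24 h dosing of HepG2 bearing cis-reporter constructs; mRNA readout by RT-PCR/CE fluorescence; bidirectional fit, DMSO baseline.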

[18] = ATG_FoxO_CIS: Attagene CIS-FACTORIAL HepG2 Assay for human Forkhead box O (FoxO) (AID 2282943); conditions: HepG2 Attagene cis-reporter, FoxO element, mRNA; actives raise or lower the signal
Outline: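 HepG2 cells transiently transfected with cis-element-driven reporter units report endogenous FoxO activity. After 24 h chemical exposure, reporter mRNA quantified by RT-PCR, fluorescent labeling, HpaI digestion and capillary electrophoresis; bidirectional fit versus DMSO.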

[19] = ATG_GATA_CIS: Attagene CIS-FACTORIAL HepG2 Assay for human GATA Binding Protein (AID 2282944); conditions: HepG2 GATA cis-element reporter, Attagene multiplex mRNA; actives raise or lower the signal
Outline: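 Reporter transcripts from a GATA cis-regulated unit, among multiplexed reporters in transfected HepG2 cells, were measured by RT-PCR with capillary electrophoresis after 24 h dosing. Induction or loss scored relative to DMSO.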

[20] = ATG_GLI_CIS: Attagene CIS-FACTORIAL HepG2 Assay for human Zinc Finger Protein GLI1 (AID 2282945); conditions: HepG2, Attagene cis-factorial reporter mRNA, GLI element; actives raise or lower the signal
Outline: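 Transiently transfected HepG2 cells report endogenous transcription factor activity via cis-element-driven reporter units. After 24 h compound exposure, reporter mRNA was measured by RT-PCR with capillary electrophoresis; bidirectional fitting against DMSO baseline.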

Measured: AC50

O=C(Cl)c1cc(C(=O)Cl)cc(C(=O)Cl)c1
active: [5] 77.5 µM | [8] 125 µM | [11] 138 µM
inactive: all other assays above

CC(C)=CCCC(C)C=O (stereo not given)
inactive: all assays above

CC(=O)OC1C2(C)CCC(C2)C1(C)C (stereo not given)
inactive: all assays above

CC1(C)S[C@@H]2[C@H](NC(=O)COc3ccccc3)C(=O)N2[C@H]1C(=O)O
inactive: all assays above

C1CN(SSN2CCOCC2)CCO1
inactive: all assays above

CCCCCCCCCCCCCCCC(=O)OCC
inactive: all assays above

COC(=O)c1c(C)cc(O)c(C)c1O
inactive: all assays above

From PubChem BioAssay (EPA / NIEHS)
